In PubChem BioAssay AID1159580 (chemical genetic matrix, 2015):
In all, about 5,500 compounds went through this assay and about 2,000 (36%) were called active. Not shown: some 18% with an inconclusive outcome. Cut-off read from the data, not from the text of the source: active = normalized growth mostly below about 0.91 (no sharp cut-off); inconclusive = no clear call, values can overlap the other calls; inactive = mostly above about 0.92. The list shows a part of the results.

Assay: chemical genetic growth profiling, strain panel (AID 1159580);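 note: tested at 20 µM; growth read once vehicle control cultures reached saturation at 30 °C; 1 = growth at the plate median or of vehicle wells; lower values mean less growth of the strain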
Conditions: growth OD

Measured: normalized growth

Nc1ccn(C2O[C@H](CO)[C@@H](O)[C@H]2O)c(=O)n1 (some centres undefined)
inactive: S. cerevisiae deletion strains, locus YJR075W, strain HOC1, hits give low values 1.02 | S. cerevisiae deletion strains, locus YKL009W, strain mrt4, hits give low values 1.04 | S. cerevisiae deletion strains, locus YKL068W, hits give low values 1 | S. cerevisiae deletion strains, locus YKL085W, strain MDH1 (second series), hits give low values 1 | S. cerevisiae deletion strains, locus YKL085W, strain MDH1, hits give low values 1 | S. cerevisiae deletion strains, locus YKL160W, strain elf1, hits give low values 0.994 | S. cerevisiae deletion strains, locus YKL190W, strain CNB1, hits give low values 0.989 | S. cerevisiae deletion strains, locus YKR001C, strain vps1, hits give low values 1.03 | S. cerevisiae deletion strains, locus YKR026C, strain gcn3, hits give low values 1 | S. cerevisiae deletion strains, locus YKR091W, strain srl3, hits give low values 0.986 | S. cerevisiae deletion strains, locus YLL001W, strain dnm1, hits give low values 0.989 | S. cerevisiae deletion strains, locus YLL026W, hits give low values 0.994 | S. cerevisiae deletion strains, locus YLL041C, strain sdh2, hits give low values 0.987 | S. cerevisiae deletion strains, locus YLR027C, strain aat2, hits give low values 0.984 | S. cerevisiae deletion strains, locus YLR039C, strain RIC1, hits give low values 1.01 | S. cerevisiae deletion strains, locus YLR058C, strain SHM2, hits give low values 0.998 | S. cerevisiae deletion strains, locus YLR102C, strain apc9, hits give low values 1.01 | S. cerevisiae deletion strains, locus YLR113W, strain HOG1, hits give low values 1.01 | S. cerevisiae deletion strains, locus YLR221C, strain rsa3, hits give low values 1 | S. cerevisiae deletion strains, locus YLR258W, strain gsy2, hits give low values 1 | S. cerevisiae deletion strains, locus YLR262C, strain YPT6 (second series), hits give low values 0.992 | S. cerevisiae deletion strains, locus YLR262C, strain YPT6, hits give low values 1.05 | S. cerevisiae deletion strains, locus YLR268W, strain sec22, hits give low values 1.05 | S. cerevisiae deletion strains, locus YLR320W, strain mms22, hits give low values 0.995 | S. cerevisiae deletion strains, locus YLR330W, strain CHS5, hits give low values 0.986 | S. cerevisiae deletion strains, locus YLR342W, strain FKS1 (second series), hits give low values 1.02 | S. cerevisiae deletion strains, locus YLR342W, strain FKS1, hits give low values 0.995 | S. cerevisiae deletion strains, locus YLR357W, strain rsc2, hits give low values 0.964 | S. cerevisiae deletion strains, locus YLR370C, strain arc18, hits give low values 0.998 | S. cerevisiae deletion strains, locus YLR371W, strain rom2, hits give low values 1.01 | S. cerevisiae deletion strains, locus YLR384C, strain iki3, hits give low values 1 | S. cerevisiae deletion strains, locus YLR418C, strain cdc73, hits give low values 1.01 | S. cerevisiae deletion strains, locus YML016C, strain PPZ1, hits give low values 1 | S. cerevisiae deletion strains, locus YML032C, strain rad52, hits give low values 0.993 | S. cerevisiae deletion strains, locus YML120C, strain ndi1, hits give low values 0.979 | S. cerevisiae deletion strains, locus YML124C, strain tub3, hits give low values 1.01 | S. cerevisiae deletion strains, locus YMR058W, strain fet3, hits give low values 0.983 | S. cerevisiae deletion strains, locus YMR078C, strain ctf18, hits give low values 1.02 | S. cerevisiae deletion strains, locus YMR125W, strain sto1, hits give low values 0.973 | S. cerevisiae deletion strains, locus YMR129W, hits give low values 0.991 | S. cerevisiae deletion strains, locus YMR205C, strain PFK2, hits give low values 0.998 | S. cerevisiae deletion strains, locus YMR223W, strain ubp8, hits give low values 1.02 | S. cerevisiae deletion strains, locus YMR231W, strain pep5, hits give low values 0.979 | S. cerevisiae deletion strains, locus YMR307W, strain GAS1, hits give low values 1.05 | S. cerevisiae deletion strains, locus YNL067W, strain RPL9B, hits give low values 1.03 | S. cerevisiae deletion strains, locus YNL071W, strain lat1, hits give low values 0.983 | S. cerevisiae deletion strains, locus YNL128W, strain TEP1, hits give low values 1.01 | S. cerevisiae deletion strains, locus YNL153C, strain GIM3, hits give low values 1.03 | S. cerevisiae deletion strains, locus YNL183C, strain NPR1, hits give low values 0.933 | S. cerevisiae deletion strains, locus YNL209W, strain ssb2, hits give low values 0.992 | S. cerevisiae deletion strains, locus YNL233W, strain BNI4, hits give low values 1.05 | S. cerevisiae deletion strains, locus YNL248C, strain rpa49, hits give low values 0.984 | S. cerevisiae deletion strains, locus YNL250W, strain rad50, hits give low values 1 | S. cerevisiae deletion strains, locus YNL271C, strain bni1, hits give low values 1.01 | S. cerevisiae deletion strains, locus YNL298W, strain CLA4, hits give low values 1 | S. cerevisiae deletion strains, locus YNL307C, strain MCK1, hits give low values 1.02 | S. cerevisiae deletion strains, locus YNL322C, strain KRE1 (second series), hits give low values 1.01 | S. cerevisiae deletion strains, locus YNR049C, strain mso1, hits give low values 0.985 | S. cerevisiae deletion strains, locus YNR052C, strain pop2, hits give low values 1.01 | S. cerevisiae deletion strains, locus YOL006C, strain TOP1, hits give low values 1.09 | S. cerevisiae deletion strains, locus YOL012C, strain htz1 0.74 | S. cerevisiae deletion strains, locus YOL147C, strain pex11, hits give low values 1 | S. cerevisiae deletion strains, locus YOR001W, strain rrp6, hits give low values 0.98 | S. cerevisiae deletion strains, locus YOR061W, strain CKA2, hits give low values 1.01 | S. cerevisiae deletion strains, locus YOR069W, strain VPS5, hits give low values 1.01 | S. cerevisiae deletion strains, locus YOR070C, strain gyp1, hits give low values 1 | S. cerevisiae deletion strains, locus YOR080W, strain dia2, hits give low values 1 | S. cerevisiae deletion strains, locus YOR083W, strain WHI5, hits give low values 0.992 | S. cerevisiae deletion strains, locus YOR106W, strain vam3, hits give low values 1.02 | S. cerevisiae deletion strains, locus YOR136W, strain idh2, hits give low values 1.01 | S. cerevisiae deletion strains, locus YOR144C, strain elg1, hits give low values 1.01 | S. cerevisiae deletion strains, locus YOR184W, strain ser1, hits give low values 1.02 | S. cerevisiae deletion strains, locus YOR231W, strain MKK1, hits give low values 0.997 | S. cerevisiae deletion strains, locus YOR265W, strain rbl2, hits give low values 0.988 | S. cerevisiae deletion strains, locus YOR270C, strain vph1, hits give low values 0.956 | S. cerevisiae deletion strains, locus YOR290C, strain snf2, hits give low values 0.989 | S. cerevisiae deletion strains, locus YOR316C, strain cot1, hits give low values 1.01 | S. cerevisiae deletion strains, locus YPL051W, strain arl3, hits give low values 1 | S. cerevisiae deletion strains, locus YPL055C, strain LGE1, hits give low values 1.01 | S. cerevisiae deletion strains, locus YPL078C, strain atp4, hits give low values 0.993 | S. cerevisiae deletion strains, locus YPL106C, strain sse1, hits give low values 0.992 | S. cerevisiae deletion strains, locus YPL240C, strain hsp82, hits give low values 1 | S. cerevisiae deletion strains, locus YPL256C, strain CLN2, hits give low values 1 | S. cerevisiae deletion strains, locus YPR119W, strain clb2, hits give low values 0.996 | S. cerevisiae deletion strains, locus YPR141C, strain kar3, hits give low values 1.01 | S. cerevisiae deletion strains, locus YPR163C, strain tif3, hits give low values 1.01 | S. cerevisiae deletion strains, locus YPR167C, strain met16, hits give low values 1.01 | S. cerevisiae deletion strains, strain wtn01, hits give low values 1.05 | S. cerevisiae strains, strain wild type, hits give low values 0.98
